This is an account of results in ChEMBL document CHEMBL4513216, “Probing the Open Global Health Chemical Diversity Library for Multistage-Active Starting Points for Next-Generation Antimalarials” (ACS Infect Dis, 2020).

In all, about 69,000 compounds went through this assay and about 8,600 (12%) showed an effect of 50% or more. Shown is part of a subset that was picked to be rich in strong results.

The subject of the assay is Plasmodium berghei. Briefly: Screen against P. berghei liver stage (PbLuc), transformed with Luciferase, at 10uM. The conditions noted are these: tested at 10 uM. In kind it is functional, HepG2.
As for `COCCO[C@@H]1CCN(Cc2csc(C)n2)[C@H]1Cc1ccccc1`, the INHIBITION is recorded as 18.1%.
Turning to `CN1CCC(N(C)C(=O)c2cnn(-c3cc(F)ccc3F)c2N)CC1`, the INHIBITION is 39.2%.
In the case of `C=c1occc1=C1NC(c2cccc(CN3CCOCC3)c2)=NO1`, the INHIBITION is -2.69%.
With `COc1ccc(CN2CCCC(N3CCCC3)C2)cc1Cn1cncn1` (stereo not given), the INHIBITION is 34.1%.
As for `CC(=O)c1cnc(NCCN2CCCC(c3ccccc3)C2)nc1C` (stereo not given), the INHIBITION is given as 23.3%.
On to `NC(=O)C1(c2cnccn2)CCCN1Cc1ccncc1` (stereo not given), for which the INHIBITION turned out to be 72.3%.
The figure for `COc1ccccc1CNC(=O)C1=NN(c2ccc(C)cc2)C(=O)CN1` is 18.1%; for `O=C(c1cccnc1)N1CCC2(CC1)COCCN(c1ncccn1)C2` it is 16.8%.
Turning to `N#Cc1ccc(N2CCC(OCCc3ccccc3)CC2)nc1`, the INHIBITION is recorded as 45.5%.
As to `COCCN1C[C@@H](C)[C@@]2(COCCN(C(=O)Cc3ccccc3)C2)C1`, the INHIBITION is on record as -8.94%.
For the compound `CC(=O)N1N=C(c2ccccc2)OC1C(=O)N(C)Cc1ccccc1` (stereo not given), the INHIBITION is given as 24.3%.
As for `Cc1nc(CCCNC(=O)c2cc(F)ccc2O)n[nH]1`, the INHIBITION is given as 46.6%.
As to `CC(C)=CCN1CCC2(CC1)c1ccccc1[C@@H](N1CCSCC1)[C@@H]2O`, the INHIBITION was found to be 56.5%.
For `CCCN1C[C@H](NC(=O)c2ccccc2F)[C@@H](c2ccc(OC)cc2)C1`, the INHIBITION was 54.4%.
`COCCCOc1ccc(C(=O)N(C)CCC(C)C)cn1`: the INHIBITION was found to be 39.7%.
Regarding `COc1ccc(C(=O)N2C[C@@H](C)[C@@](C)(O)C2)cc1N1CCOCC1`, the INHIBITION was -4.92%.
For `O=C(c1cccc2cccnc12)N1CC[C@@]2(CCCO2)[C@@H](O)C1`, the INHIBITION is given as 22%.
Turning to `COc1ccc(CN2CCN(C3CCc4ccccc4C3)CC2)cc1O` (stereo not given), the INHIBITION came out at 46.7%.
Regarding `Cc1cc(N2CCOC(c3ccc(C(N)=O)cn3)C2)ncn1` (stereo not given), the INHIBITION is on record as 36.9%.
`N#Cc1ccc(CN2CCCCC2Cn2cccn2)cc1` (stereo not given): the INHIBITION was -32%.
Turning to `Cc1ccc(CN2CCCC3(CCN(S(=O)(=O)N(C)C)C3)C2)o1` (stereo not given), the INHIBITION is on record as 48.3%.
With `N[C@H]1c2ccccc2C[C@@H]1NC(=O)C1CCN(Cc2ccco2)CC1`, the INHIBITION is on record as -13.6%.
In the case of `O=C(NCc1cncc2c1CCN(Cc1ccc(F)cc1)C2)C1CC1`, the INHIBITION is on record as -14.4%.
With `CC(C)N1CCc2[nH]nc(C(=O)N3CCN(C)CC3)c2C1`, the INHIBITION is 1.34%.
As for `CCc1c(C)n(C)c2nc3ccccc3n2c1=O`, the INHIBITION is listed as -13.8%.
Regarding `Cc1nc(C)n(CC2CCCCN2Cc2nc(-c3ccco3)no2)n1` (stereo not given), the INHIBITION is given as -12.915%.
The figure for `Cc1cnn(CC2CCCN2Cc2c(C)noc2C)c1` (stereo not given) is 5.983%.
Regarding `COc1cc(CNC(C)Cn2cccn2)cc(Cl)c1OC` (stereo not given), the INHIBITION is listed as -3.7%.
In the case of `Cc1ccccc1-c1cncc(C2CCN(CC(=O)N(C)C)CC2)n1`, the INHIBITION is on record as -0.371%.
For the compound `CC(O)CNC(=O)CCc1nc2ncccc2[nH]1` (stereo not given), the INHIBITION came out at 26.6%.
Regarding `COCCOCCNC(=O)c1cccc(Cn2nc(C)cc2C)c1`, the INHIBITION was 26.6%.
The figure for `Cn1ccc(C(=O)N2CCCC2c2cc(CO)[nH]n2)n1` (stereo not given) is 14.385%; for `CN1CCC2(C=C(C(=O)N3CCCC3)c3ccccc32)CC1` it is 26.4%.
With `CC(C)C(C(=O)N1CCN(Cc2ccccn2)CC1)n1cncn1` (stereo not given), the INHIBITION is given as -24.5%.
The figure for `COc1ccc2c(C)c(C(=O)NC3CCOCC3)oc2c1` is -104%.
As to `COCCN1CCC12CCN(C(=O)c1ccsc1)CC2`, the INHIBITION came to -20.8%.
On to `Cc1cnn(C2CCCN(C(=O)CCc3cscn3)C2)c1` (stereo not given), for which the INHIBITION is listed as 33.7%.
As for `Cc1ccc2c(c1)C1(CCNCC1)CC2NC1CC1` (stereo not given), the INHIBITION was found to be 67.5%.
Take `CS(=O)(=O)N1CC(c2n[nH]c3ncccc23)C1`: the INHIBITION is 70.1%.
As for `CC(C)c1nc(C2CCCN2CCNS(C)(=O)=O)no1` (stereo not given), the INHIBITION is reported as 23.8%.
As to `CC(C)CN1CCN(C(=O)CCn2cccn2)CC1`, the INHIBITION is recorded as 2.4%.
On to `CCC(CC#N)n1ccc(C(F)(F)F)n1` (stereo not given), for which the INHIBITION turned out to be 21.9%.
On to `N#Cc1cccc(OCC(=O)N(Cc2ccncc2)C2CC2)c1`, for which the INHIBITION came out at 59.1%.
In the case of `COc1ccc(C(=O)N(CCC#N)Cc2ccccn2)cc1`, the INHIBITION is -1.37%.
Regarding `Cc1ccc(S(=O)(=O)N2CCOCC2C(N)=O)c(F)c1` (stereo not given), the INHIBITION turned out to be 27.4%.
Regarding `Cc1nnc(C2Cc3ccccc3CN2Cc2nc(C3CC3)no2)o1` (stereo not given), the INHIBITION is 23.7%.
For `Cc1nnc(C2Cc3ccccc3CN2Cc2nc(C(C)C)no2)o1` (stereo not given) the value was -10.1%; for `CN(CCC(=O)N1CCc2sccc2C1)Cc1ccc2c(c1)OCCO2`, -7.35%.
With `COCCN(C)C(C(=O)O)c1ccc(F)c(Cl)c1` (stereo not given), the INHIBITION is on record as 40.3%.
On to `Cc1cccc(C2CCCCCN2C(=O)c2cn(CC(N)=O)nn2)c1` (stereo not given), for which the INHIBITION worked out at -15.245%.
With `Cc1cc2n(n1)CCN(c1nc(N)nc3c1CCNCC3)C2`, the INHIBITION is on record as 12.1%.
Take `Cc1c(C(=O)NCCC(=O)N2CCCC2)cccc1-c1ccccn1`: the INHIBITION worked out at 71.4%.
The figure for `COCc1nc2cc(NCc3ccc(C)o3)ccc2o1` is 11.8%; for `Cc1ccc(NC(=O)CN[C@H](C(N)=O)C(C)C)cc1F` it is 10.7%; for `CCN1CCC(CC(=O)NCc2nc(C)cc(C)n2)CC1` it is 69.9%.
The figure for `CN1CC(c2ccccc2)CC12CCN(C(=O)c1ccncc1)CC2` (stereo not given) is 7.6%.
Consider `COc1ccc(CNCC(C)Oc2ccccn2)cc1` (stereo not given), for which the INHIBITION is reported as -30.8%.
As for `O=c1c2c[nH]c(N3CCCC3)nc-2cn1CCc1ccc(Cl)cc1`, the INHIBITION is 15.1%.
Turning to `CCOC(=O)c1ccc(S(=O)(=O)NCc2cccnc2N(C)C)cc1`, the INHIBITION is 83.2%.
`N#Cc1ccc(NCc2cccc(OCC3CCCO3)c2)nc1` (stereo not given): the INHIBITION is given as 53.8%.
For `O=C([C@@H]1COC[C@H]2CN(c3ccncn3)C[C@H]21)N1CCCC1` the value was -10.3%.
For `O=C(CCN1CCCCC1)Nc1c2c(cc3c1CCC3)CCC2`, the INHIBITION was 18.8%.
Regarding `COc1ccc2c(c1)Cc1c-2nc(N)c(C#N)c1C1CCOC1` (stereo not given), the INHIBITION was 73.9%.
The figure for `Cc1nc(CN2CCCC(NCc3ccc4ccccc4c3)C2)no1` (stereo not given) is 41.5%.
For `Cc1nn(C2CCS(=O)(=O)C2)c(O)c1Cc1cccc(Cl)c1` (stereo not given) the value was 28.5%.
